# Measured values: the supplement of paper PMC10849652
# Of roughly 7,900 targets only a part is listed; those with a hit were picked by preference. About 0.6% of all pairs of compound and target were hits. Values without a mark were called inactive.
# Assays:
# Experiment in all cases: log2 fold change, soluble protein after heating vs DMSO (PISA); higher = thermal stabilisation; K562 cells, 10 uM, 30 min; active = over 0.2 and 3.5 SD of the protein, either way, in both replicates (recomputed)
# [1] = compound: COC1=CC=C(C=C1)CN2C=CC3=C2C=C(C=C3)C(=O)NO
# Method in brief: (§1)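 For each measurement, 10 μM compound was applied for 30 min to K562 cells at 2×10^6 cells/mL. Aliquots were heated for 3 min across 48°C-58°C, pooled, and extracted in PBS with 0.5% NP-40 at 4°C; the supernatant after 21,000xg for 90 min was soluble protein. This was quantified by TMTpro 16plex LC-MS/MS with channel sums equalised, and thermal stability was reported relative to control samples from duplicates, on a log2 fold-change scale.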
# filanesib = compound: CON(C)C(=O)N1N=C(c2cc(F)ccc2F)S[C@@]1(CCCN)c1ccccc1 [filanesib]
# Method in brief: as §1
# zotarolimus = compound: CO[C@H]1C[C@@H]2CC[C@@H](C)[C@@](O)(O2)C(=O)C(=O)N2CCCC[C@H]2C(=O)O[C@H]([C@H](C)C[C@@H]2CC[C@H](n3cnnn3)[C@H](OC)C2)CC(=O)[C@H](C)/C=C(\C)[C@@H](O)[C@@H](OC)C(=O)[C@H](C)C[C@H](C)/C=C/C=C/C=C/1C [zotarolimus]
# Method in brief: as §1
# idasanutlin = compound: COc1cc(C(=O)O)ccc1NC(=O)[C@@H]1N[C@@H](CC(C)(C)C)[C@](C#N)(c2ccc(Cl)cc2F)[C@H]1c1cccc(Cl)c1F [idasanutlin]
# Method in brief: as §1
# [2] = compound: COc1cc2nc(-c3cc(F)ccc3O)nc(N[C@@H]3CNC[C@H]3C(C)(C)O)c2cc1OC
# Method in brief: as §1
# gefitinib = compound: COc1cc2ncnc(Nc3ccc(F)c(Cl)c3)c2cc1OCCCN1CCOCC1 [gefitinib]
# Method in brief: as §1
# lapatinib = compound: CS(=O)(=O)CCNCc1ccc(-c2ccc3ncnc(Nc4ccc(OCc5cccc(F)c5)c(Cl)c4)c3c2)o1 [lapatinib]
# Method in brief: as §1
# alisertib = compound: COc1cc(Nc2ncc3c(n2)-c2ccc(Cl)cc2C(c2c(F)cccc2OC)=NC3)ccc1C(=O)O [alisertib]
# Method in brief: as §1
# [3] = compound: COc1cccc2cc(-c3nc([C@H]4CC[C@H](C(=O)O)CC4)n4ncnc(N)c34)[nH]c12
# Method in brief: as §1
# pictilisib = compound: CS(=O)(=O)N1CCN(Cc2cc3nc(-c4cccc5[nH]ncc45)nc(N4CCOCC4)c3s2)CC1 [pictilisib]
# Method in brief: as §1
# Sequence of UniProt Q8WYH8 (Q8WYH8 whole entry, looked up): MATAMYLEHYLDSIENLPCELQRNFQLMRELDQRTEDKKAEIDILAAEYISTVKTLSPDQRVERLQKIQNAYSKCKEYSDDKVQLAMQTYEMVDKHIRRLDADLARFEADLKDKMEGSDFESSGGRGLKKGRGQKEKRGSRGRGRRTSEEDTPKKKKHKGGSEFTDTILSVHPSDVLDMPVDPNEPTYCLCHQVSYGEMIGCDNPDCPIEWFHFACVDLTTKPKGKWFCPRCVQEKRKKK
# Sequence of UniProt Q9BQD3 (Q9BQD3 whole entry, looked up): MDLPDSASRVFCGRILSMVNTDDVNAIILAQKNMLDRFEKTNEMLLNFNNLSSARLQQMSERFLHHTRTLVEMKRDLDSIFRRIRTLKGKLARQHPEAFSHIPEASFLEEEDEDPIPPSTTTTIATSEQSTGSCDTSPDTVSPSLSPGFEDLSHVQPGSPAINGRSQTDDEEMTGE
# Sequence of UniProt Q9NQX7 (Q9NQX7 whole entry, looked up): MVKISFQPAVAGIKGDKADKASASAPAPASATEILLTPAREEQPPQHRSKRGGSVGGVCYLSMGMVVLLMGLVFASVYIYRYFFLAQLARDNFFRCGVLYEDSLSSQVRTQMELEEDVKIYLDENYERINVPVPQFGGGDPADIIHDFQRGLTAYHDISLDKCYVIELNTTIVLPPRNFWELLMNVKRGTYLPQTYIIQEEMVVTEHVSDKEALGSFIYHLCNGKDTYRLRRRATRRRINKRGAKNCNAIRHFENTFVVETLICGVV
# Sequence of UniProt Q6NUT3 (Q6NUT3 whole entry, looked up): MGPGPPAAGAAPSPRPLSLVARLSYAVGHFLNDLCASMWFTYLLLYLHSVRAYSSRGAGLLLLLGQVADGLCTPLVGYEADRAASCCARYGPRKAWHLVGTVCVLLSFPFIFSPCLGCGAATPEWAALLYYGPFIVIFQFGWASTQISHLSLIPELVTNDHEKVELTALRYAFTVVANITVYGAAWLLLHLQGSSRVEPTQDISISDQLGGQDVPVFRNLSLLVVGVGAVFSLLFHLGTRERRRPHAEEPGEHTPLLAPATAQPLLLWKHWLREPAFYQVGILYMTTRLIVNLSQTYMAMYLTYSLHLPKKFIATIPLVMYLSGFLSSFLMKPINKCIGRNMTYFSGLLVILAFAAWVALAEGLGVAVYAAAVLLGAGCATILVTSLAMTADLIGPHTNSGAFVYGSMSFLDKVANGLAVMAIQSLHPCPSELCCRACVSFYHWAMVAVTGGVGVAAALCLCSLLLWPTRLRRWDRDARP
# Sequence of UniProt P10620 (P10620 whole entry, looked up): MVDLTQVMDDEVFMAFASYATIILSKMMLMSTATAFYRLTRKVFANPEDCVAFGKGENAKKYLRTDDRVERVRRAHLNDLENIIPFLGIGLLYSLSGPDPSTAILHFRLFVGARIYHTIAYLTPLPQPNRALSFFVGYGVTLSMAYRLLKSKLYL
# Sequence of UniProt Q86VI4 (Q86VI4 whole entry, looked up): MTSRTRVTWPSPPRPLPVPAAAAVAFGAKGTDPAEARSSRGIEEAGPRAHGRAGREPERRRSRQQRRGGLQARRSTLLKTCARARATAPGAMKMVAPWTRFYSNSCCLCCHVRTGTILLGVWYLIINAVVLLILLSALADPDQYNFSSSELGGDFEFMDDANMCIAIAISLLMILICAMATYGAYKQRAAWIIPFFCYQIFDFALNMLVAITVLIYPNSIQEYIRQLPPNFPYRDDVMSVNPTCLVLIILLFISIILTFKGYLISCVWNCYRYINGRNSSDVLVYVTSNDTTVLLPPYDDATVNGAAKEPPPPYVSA
# Sequence of UniProt P07948 (P07948 whole entry, looked up): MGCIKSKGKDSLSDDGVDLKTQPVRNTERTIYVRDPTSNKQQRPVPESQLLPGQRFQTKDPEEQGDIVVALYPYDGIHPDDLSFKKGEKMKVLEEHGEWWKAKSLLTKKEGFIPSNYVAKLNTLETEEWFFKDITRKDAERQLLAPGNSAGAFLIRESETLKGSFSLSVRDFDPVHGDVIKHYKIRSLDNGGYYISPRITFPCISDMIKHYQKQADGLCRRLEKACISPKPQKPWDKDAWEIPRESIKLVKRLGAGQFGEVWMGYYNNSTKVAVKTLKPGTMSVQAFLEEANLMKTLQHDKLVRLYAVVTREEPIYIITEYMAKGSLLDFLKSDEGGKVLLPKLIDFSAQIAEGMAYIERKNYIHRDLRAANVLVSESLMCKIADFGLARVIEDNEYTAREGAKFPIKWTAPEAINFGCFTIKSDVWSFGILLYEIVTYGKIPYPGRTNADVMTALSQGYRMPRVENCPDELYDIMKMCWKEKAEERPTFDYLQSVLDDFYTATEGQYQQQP
# Sequence of UniProt P43361 (P43361 whole entry, looked up): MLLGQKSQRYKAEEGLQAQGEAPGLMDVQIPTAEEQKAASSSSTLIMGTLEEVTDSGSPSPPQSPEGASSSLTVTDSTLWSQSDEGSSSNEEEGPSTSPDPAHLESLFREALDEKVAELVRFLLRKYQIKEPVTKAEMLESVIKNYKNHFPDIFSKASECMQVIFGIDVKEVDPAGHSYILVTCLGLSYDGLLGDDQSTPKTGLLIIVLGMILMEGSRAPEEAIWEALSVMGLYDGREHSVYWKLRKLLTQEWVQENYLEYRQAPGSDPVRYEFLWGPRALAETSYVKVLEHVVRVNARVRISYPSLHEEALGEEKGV
# Sequence of UniProt O60291 (O60291 whole entry, looked up): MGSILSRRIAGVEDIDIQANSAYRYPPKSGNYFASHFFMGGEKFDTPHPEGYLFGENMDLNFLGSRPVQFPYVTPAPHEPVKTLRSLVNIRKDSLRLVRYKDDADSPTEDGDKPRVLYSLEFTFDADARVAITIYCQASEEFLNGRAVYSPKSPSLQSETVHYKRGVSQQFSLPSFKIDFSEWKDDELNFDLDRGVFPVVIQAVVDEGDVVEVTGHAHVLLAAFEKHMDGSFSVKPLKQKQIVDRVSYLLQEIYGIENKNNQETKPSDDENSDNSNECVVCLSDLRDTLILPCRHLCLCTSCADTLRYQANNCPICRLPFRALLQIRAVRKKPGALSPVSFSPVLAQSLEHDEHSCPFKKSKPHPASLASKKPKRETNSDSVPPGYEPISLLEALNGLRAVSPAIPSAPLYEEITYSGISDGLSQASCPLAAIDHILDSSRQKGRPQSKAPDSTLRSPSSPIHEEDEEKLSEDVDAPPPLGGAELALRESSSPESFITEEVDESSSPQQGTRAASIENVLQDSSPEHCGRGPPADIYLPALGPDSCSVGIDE
# Sequence of UniProt Q9GZY8 (Q9GZY8 whole entry, looked up): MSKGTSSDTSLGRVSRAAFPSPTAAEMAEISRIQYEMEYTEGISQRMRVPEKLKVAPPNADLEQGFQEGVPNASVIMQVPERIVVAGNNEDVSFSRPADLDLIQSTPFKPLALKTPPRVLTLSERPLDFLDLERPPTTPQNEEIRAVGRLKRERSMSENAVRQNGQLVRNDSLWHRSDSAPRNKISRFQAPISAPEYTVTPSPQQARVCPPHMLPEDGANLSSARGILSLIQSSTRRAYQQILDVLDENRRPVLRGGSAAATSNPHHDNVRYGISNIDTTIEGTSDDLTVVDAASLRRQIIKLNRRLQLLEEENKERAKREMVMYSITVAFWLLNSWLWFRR
# Sequence of UniProt Q8WVP7 (Q8WVP7 whole entry, looked up): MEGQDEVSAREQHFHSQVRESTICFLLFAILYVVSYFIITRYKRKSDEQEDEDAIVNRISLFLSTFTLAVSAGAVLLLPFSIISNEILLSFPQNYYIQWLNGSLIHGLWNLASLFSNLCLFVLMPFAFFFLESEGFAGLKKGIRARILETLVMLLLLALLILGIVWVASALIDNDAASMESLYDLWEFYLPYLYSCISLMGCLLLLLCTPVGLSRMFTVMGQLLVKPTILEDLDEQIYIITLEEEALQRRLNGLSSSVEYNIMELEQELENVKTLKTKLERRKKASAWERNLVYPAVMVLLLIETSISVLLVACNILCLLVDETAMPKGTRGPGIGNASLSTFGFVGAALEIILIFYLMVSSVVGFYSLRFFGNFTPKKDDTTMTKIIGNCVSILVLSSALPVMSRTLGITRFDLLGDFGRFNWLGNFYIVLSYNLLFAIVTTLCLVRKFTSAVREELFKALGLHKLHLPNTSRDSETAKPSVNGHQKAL
# Sequence of UniProt Q9NUN5 (Q9NUN5 whole entry, looked up): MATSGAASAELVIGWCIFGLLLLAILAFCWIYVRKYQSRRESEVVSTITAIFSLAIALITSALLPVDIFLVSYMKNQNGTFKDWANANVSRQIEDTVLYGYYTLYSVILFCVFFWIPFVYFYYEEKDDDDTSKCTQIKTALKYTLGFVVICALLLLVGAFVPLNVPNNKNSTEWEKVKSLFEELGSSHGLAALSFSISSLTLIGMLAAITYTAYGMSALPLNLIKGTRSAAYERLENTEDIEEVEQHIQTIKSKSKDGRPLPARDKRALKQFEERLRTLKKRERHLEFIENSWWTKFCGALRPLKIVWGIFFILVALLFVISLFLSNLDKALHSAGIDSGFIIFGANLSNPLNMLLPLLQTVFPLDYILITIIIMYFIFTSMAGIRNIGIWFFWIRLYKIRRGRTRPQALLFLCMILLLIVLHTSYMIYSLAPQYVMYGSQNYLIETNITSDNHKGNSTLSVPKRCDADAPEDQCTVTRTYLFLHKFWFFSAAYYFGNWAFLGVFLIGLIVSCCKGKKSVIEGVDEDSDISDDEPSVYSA
# Sequence of UniProt Q9H3U5 (Q9H3U5 whole entry, looked up): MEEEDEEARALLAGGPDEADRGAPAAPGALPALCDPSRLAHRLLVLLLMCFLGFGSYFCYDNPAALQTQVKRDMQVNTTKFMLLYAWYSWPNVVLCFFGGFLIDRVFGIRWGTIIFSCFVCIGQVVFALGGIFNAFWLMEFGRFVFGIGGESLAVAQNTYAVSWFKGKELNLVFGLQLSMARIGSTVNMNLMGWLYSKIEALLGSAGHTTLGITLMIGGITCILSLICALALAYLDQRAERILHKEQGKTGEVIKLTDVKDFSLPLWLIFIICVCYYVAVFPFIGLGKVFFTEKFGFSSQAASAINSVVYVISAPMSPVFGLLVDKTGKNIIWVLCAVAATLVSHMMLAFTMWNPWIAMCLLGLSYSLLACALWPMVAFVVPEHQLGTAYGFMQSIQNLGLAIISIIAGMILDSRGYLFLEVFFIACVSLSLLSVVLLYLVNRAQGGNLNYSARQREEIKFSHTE
Target,log2 fold change [1],log2 fold change (filanesib),log2 fold change (zotarolimus),log2 fold change (idasanutlin),log2 fold change [2],log2 fold change (gefitinib),log2 fold change (lapatinib),log2 fold change (alisertib),log2 fold change [3],log2 fold change (pictilisib)
LYN isoform 2 (UniProt P07948),-0.2,-0.212,-0.054,-0.027,0.074,0.069,-0.046,,,
MGST1 (UniProt P10620),0.039,-0.019,0.006,-0.06,0.152,-0.036,-0.009,0.013,-0.043,0.112
LAMP2 isoform 2 (UniProt P13473),-0.049,,0.022,0.017,-0.027,-0.039,-0.104,-0.105,0.09,0.075
LENG8 (UniProt Q96PV6),0.205,0,-0.061,-0.151,,-0.056,,-0.149,-0.016,-0.002
MCCC2 (UniProt Q9HCC0),0.137,-0.07,0,-0.033,-0.022,0.006,0.001,-0.057,0.083,-0.031
IL10RB (UniProt Q08334),-0.161,0.299,,-0.008,0.048,0.088,0.011,,,0.025
MFF (UniProt Q9GZY8),0.038,0.075,-0.022,0.053,-0.141,0.012,-0.061,0.024,0.128,0.103
MAP2K5 (UniProt Q13163),0.206,,0.003,-0.117,,,,,,
MAN2B2 (UniProt Q9Y2E5),-0.077,-0.027,,-0.012,-0.038,0.044,-0.026,0.022,0.075,
LMBR1 isoform 3 (UniProt Q8WVP7),-0.165,-0.267,-0.033,0.156,-0.218,,-0.043,0.016,0.029,0.043
LIN52 (UniProt Q52LA3),,,,,,,,-0.924 (active),0,
MFAP3 (UniProt P55082),,-0.092,,0.192,,,,,,
ING5 (UniProt Q8WYH8),0.208,,0.014,,0.127,,-0.128,0.003,0.179,
MCOLN3 (UniProt Q8TDD5),,,,,0.068,-0.04,-0.02,0.058,-0.035,0.044
MAPK7 (UniProt Q13164),-0.066,,,0.003,,,,,,0.108
LMBRD1 (UniProt Q9NUN5),,-0.39 (active),0.049,0.102,-0.062,0,-0.026,-0.022,0.059,-0.03
MARCHF3 (UniProt Q86UD3),,-0.272,,,0.027,-0.195,-0.033,,,
LPIN3 isoform 2 (UniProt Q9BQK8),,0.006,0.011,-0.075,0.111,-0.029,0.022,0.022,-0.01,0.147
KMT5A (UniProt Q9NQR1),,0.976 (active),,,,,,,,0.368
IKZF1 isoform 2 (UniProt Q13422),,-0.075,0.1,,,-0.044,,0.079,-0.031,
IGFBP6 (UniProt P24592),,,-1.03 (active),0.776 (active),,,,,,
ITPRID2 (UniProt P28290),0,,,,0.141,,-0.141,,,
MAPK11 (UniProt Q15759),-0.126,,,,,,,,,0.068
LAPTM4B (UniProt Q86VI4),,0.186,,,,,,-0.027,0.007,0.017
MAP4K4 isoform 6 (UniProt O95819),,-0.018,-0.162,,,-0.028,,,-0.179,

Target,log2 fold change [1],log2 fold change (filanesib),log2 fold change (zotarolimus),log2 fold change (idasanutlin),log2 fold change [2],log2 fold change (gefitinib),log2 fold change (lapatinib),log2 fold change (alisertib),log2 fold change [3],log2 fold change (pictilisib)
IKZF1 (UniProt R9R4D9),-0.167,,-0.192,,0.084,,0.037,,,0.059
KIZ (UniProt Q2M2Z5),-0.008,,0.269,-0.019,-0.064,,0.066,,,-0.215
MED29 (UniProt Q9NX70),,,,0.1,-0.77 (active),0.058,-0.028,-0.571,0.115,
MGRN1 isoform 2 (UniProt O60291),-0.015,,-0.017,-0.108,0.069,,-0.238,,,-0.004
KIF1B isoform 3 (UniProt O60333),,,,,,,,0.251,-0.037,
IP6K1 (UniProt Q92551),,0.037,0.151,-0.044,1.11 (active),,0.128,0.042,0.091,0.13
LSR isoform 3 (UniProt Q86X29),,0.188,0.115,,0.041,,0.073,-0.011,0.033,
LRRFIP1 isoform 4 (UniProt Q32MZ4),-0.061,,0.202,0.108,,,,,,-0.046
KXD1 (UniProt Q9BQD3),,,0.073,-0.021,0.042,,-0.054,-0.019,0.342 (active),0.063
MFSD1 isoform 6 (UniProt Q9H3U5),,-0.123,-0.108,-0.01,0.019,-0.021,-0.026,-0.035,0.181,0.055
MAPRE3 isoform 2 (UniProt Q9UPY8),0.192,,0.008,0.155,-0.176,-0.02,-0.265,,,
MFSD12 isoform 3 (UniProt Q6NUT3),,-0.197,0.024,-0.097,,,,,,0.069
MAGED1 isoform 2 (UniProt Q9Y5V3),,0.264,0.001,0.054,-0.058,0.228,0.034,,,
LOX (UniProt P28300),,,,,,-0.391,,-0.111,0.146,
MAP4 isoform 5 (UniProt P27816),,-0.039,,-0.025,-0.033,-0.005,0.036,0.143,-0.045,
KMT2C isoform 3 (UniProt Q8NEZ4),,0.029,-0.028,0.012,,0.058,,-0.028,-0.027,0.229
KIF13A isoform 4 (UniProt Q9H1H9),,-0.684,0.03,-0.081,,,,,,
MAGEA8 (UniProt P43361),0.061,,0.108,0.002,0.057,-0.069,-0.032,,,0.145
LEPROT (UniProt O15243),,,-0.056,0.31,,,,-0.027,0.041,-0.212
IPP (UniProt Q9Y573),,,,0.051,,,,,,
ITM2C (UniProt Q9NQX7),,-0.275,-0.047,-0.061,-0.12,-0.092,-0.045,,,-0.149
LRRCC1 (UniProt Q9C099),,,,-0.069,,,,,,
LSR (UniProt M0QZL9),,0.168,,,,,,,,
KLHL18 (UniProt O94889),,0,0.022,-0.048,-0.048,0.057,0.071,-0.068,0.038,0.09
